Bioassay records as filed in PubChem BioAssay.
The list is not random: actives were taken first. Their share in the collection is about 5.4%.
M18AAP inhibitor: blocks P. falciparum M18 aspartyl aminopeptidase; recombinant PfM18AAP, H-Glu-NHMec fluorogenic cleavage; AID 1822; inhibition, % at 7.35 µM; 290,000 tested, 1.2% active;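 active = inhibition above the campaign mean inhibition over all tested compounds plus 3 SD, cut at about 28% in these data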;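 also: 0% = plate median of test compound wells and 100% = 2 mM ZnCl2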
ALR inh: human ALR oxidase inhibition via reduced H2O2. P55789. purified ALR, DTT oxidation, H2O2 HRP-luminol luminescence. inhibition, % (concentration not given with the values). 290,000 tested, 3.8% active. AID 485317;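 active = mean replicate inhibition above about 79%, with every replicate also reaching it, limit read from the data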
Target sequence (P55789 whole entry, looked up): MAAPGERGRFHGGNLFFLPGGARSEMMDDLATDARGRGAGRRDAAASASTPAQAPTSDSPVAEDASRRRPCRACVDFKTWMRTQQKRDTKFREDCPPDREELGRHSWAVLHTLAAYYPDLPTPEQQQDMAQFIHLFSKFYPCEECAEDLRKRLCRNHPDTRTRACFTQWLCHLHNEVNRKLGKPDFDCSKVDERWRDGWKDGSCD
beta cell repl: induces beta-cell replication in MIN6 cells; MIN6 cells proliferation, ATPlite luminescence, 48 h; cells starved in 0.2% serum; 100% = growth in 10% serum; proliferation, % at 10 µM; 330,000 tested, 0.29% active; AID 2380;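 active = compounds whose signal lies at least 3.5 SD above the mean of all wells on their plate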;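 also: 0% = DMSO-treated cells in low-serum medium and 100% = 10% serum control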
Granule exo inh: blocks lytic granule exocytosis | TALL-104 LAMP-1 surface exposure, flow cytometry; cells stimulated with thapsigargin and PMA | 360,000 tested, 0.66% active | inhibition, % at 10 µM;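 active = inhibition above about 55%, limit read from the data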
SMARCA2 activ: increases SMARCA2 function in MMTV reporter cells | MG213 cells, MMTV-luciferase reporter, dexamethasone, overnight | activation, % at 9.1 µM | 370,000 tested, 1% active | AID 652017; in the data active = activation above about 7.8%;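 also: 0% = vehicle wells and 100% = reference activator wells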
GASC-1 inh: inhibitors of human GASC-1 (JMJD2C) demethylase; Q9H3R0; GST-JMJD2C(1-420) H3K9me3 demethylation, DELFIA europium; inhibition, % at 2.35 µM; 330,000 tested, 0.069% active; AID 2099;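 active = more than half of a compound's replicate wells show inhibition beyond 50%, single wells judged on their own value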;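 also: signal counts dimethyl H3K9 product captured on neutravidin plate; 0% = median of DMSO wells and 100% = 0.3 times that DMSO median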
Target sequence (Q9H3R0 1-420 limits assumed): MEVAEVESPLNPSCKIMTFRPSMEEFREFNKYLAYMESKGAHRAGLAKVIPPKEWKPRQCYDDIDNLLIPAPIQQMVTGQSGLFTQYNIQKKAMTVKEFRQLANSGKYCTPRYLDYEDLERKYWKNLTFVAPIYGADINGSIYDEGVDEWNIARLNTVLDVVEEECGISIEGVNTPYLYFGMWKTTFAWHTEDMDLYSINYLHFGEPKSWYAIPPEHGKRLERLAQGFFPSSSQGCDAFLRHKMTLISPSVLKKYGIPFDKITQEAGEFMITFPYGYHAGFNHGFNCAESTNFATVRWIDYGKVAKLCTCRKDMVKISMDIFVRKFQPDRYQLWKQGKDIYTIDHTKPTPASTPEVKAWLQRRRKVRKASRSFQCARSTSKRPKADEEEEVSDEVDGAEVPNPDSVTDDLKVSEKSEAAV
SMARCA2 act conf: SMARCA2 activation, confirmation screen; shares compounds with SMARCA2 activ; MG213 cells, MMTV-luciferase with dexamethasone, luminescence, overnight; MG213 cells expressing E1A, Rb sequestered; DMSO wells 0%, reference activator 100%; activation, % at 9.1 µM; 3,500 tested, 30% active; AID 652260;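 active = activation above its plate's cutoff, the mean activation of tested wells plus 3 SD, cut at about 7.9% in these data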
GAL4-VP16 Luc: GAL4-VP16 reporter activation counter-screen; shares compounds with SMARCA2 activ; HEK293 GAL4-VP16 pG5luc reporter, luciferase luminescence; scaled: DMSO wells 0%, SAHA wells 100%; activation, % at 9.1 µM; 3,500 tested, 41% active; AID 686939;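 active = activation above the solvent-only control well mean plus 3 SD, averaged across control plates, cut at about 5.2% in these data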
An asterisk follows results filed as active; ? = inconclusive; · = no result shown.

SMILES | M18AAP inhibitor | ALR inh | beta cell repl | Granule exo inh | SMARCA2 activ | GASC-1 inh | SMARCA2 act conf | GAL4-VP16 Luc
COC(=O)C12C=C3CC(C4CC4)=C3C(=O)N1Cc1[nH]c3ccccc3c1C2 (stereo unspecified) | · | · | · | · | 0 | · | · | ·
COc1ccc(Oc2c(Cl)cnn(C3c4ccccc4-c4ccccc43)c2=O)cc1 | · | · | · | · | -3 | · | · | ·
Cc1ccc2c(c1)C1CS(=O)(=O)N(CC(C)C)C(=O)N1C2 (stereo unspecified) | · | · | · | · | 7 | · | · | ·
COC(=O)N1C[C@H](OCc2cn(-c3ccc(OC)cc3)nn2)[C@H]2C[C@@H]1c1ccccc1O2 | · | · | · | · | 0 | · | · | ·
COc1ccc(C(=O)N[C@H](C(=O)Nc2nc3ccccc3[nH]2)C(C)C)cc1 | 7 | · | -5 | -1 | 13* | -16 | 12* | 15*
Cc1cnc(C(=O)Nc2ccc(N3CCCCC3)cc2)cn1 | -8 | -15 | -4 | 1 | 3 | 7 | · | ·
O=C(N/N=C/c1ccc(-c2ccccc2C(=O)O)o1)c1cccs1 | 13 | 8 | -2 | 4 | 8.6* | 8 | 1 | 3
FC(F)(F)c1cccc(-c2nc(-c3ccncc3)no2)c1 | -1 | -6 | · | 2 | 9.2* | 4 | 6 | 4
O=C(CSc1nc2ccccc2nc1N1CCCC1)N1CCN(C(c2ccccc2)c2ccccc2)CC1 | · | · | · | · | -7 | · | · | ·
CC(=NNC(=O)CSc1nnc(-c2ccccc2)n1-c1ccccc1)c1ccc2ccccc2c1 | · | · | · | · | -4 | · | · | ·
CCOC(=O)C1(C(F)(F)F)N=C(C(F)(F)F)Nc2ccccc21 (stereo unspecified) | 6 | -3 | 1 | -8 | 9.8* | 3 | -1 | 0
CC(C)CN(C)C(=O)CCc1nnc(Cc2cccc(C(F)(F)F)c2)o1 | -3 | -3 | -4 | -2 | 8.4* | 21 | 6 | 5.2*
COC(=O)[C@]12C[C@H](CC(=O)NCCC(C)C)C(=O)N(CCc3ccc(OC)c(OC)c3)C1=C[C@H](COCc1ccccc1)O[C@@H]2C | · | · | · | · | -2 | · | · | ·
COc1cc(NC(=O)CSc2cc(C)c3cc(C)cc(C)c3n2)c(C(=O)O)cc1OC | 0 | 66 | -4 | 0 | 8.4* | -23 | 2 | -1
Cc1c2c(nc3c(C(=O)NC4CCCC4)cnn13)CCCC2 | 1 | -6 | 0 | -2 | 1 | -1 | · | ·
Cc1ccc(N2CC(C)Cn3c2nc2c3c(=O)[nH]c(=O)n2C)cc1 (stereo unspecified) | -5 | · | -1 | 0 | -3 | 10 | · | ·
O=c1cc(-c2ccc3c(c2)OCO3)oc2ccccc12 | 6 | -1 | -2 | -2 | 18* | 12 | 6 | 7.3*
COc1cc(NC2c3ccccc3C(=O)N2c2ccc(C)cn2)cc(OC)c1OC (stereo unspecified) | 0 | 9 | -1 | 7 | 0 | -2 | · | ·
COc1ccccc1NC(=O)CSc1nncn1-c1cccnc1 | 0 | 3 | 0 | 5 | 13* | -6 | 0 | 0
CC(=O)Nc1ccc(C(=O)OCCc2ccccc2)cc1 | 1 | -3 | 0 | -15 | 8.8* | 8 | 6 | 1
CN[C@H]1C[C@H]2c3cc(-c4ccccc4C)ccc3CCN2C[C@H]1[C@H](C)O | · | · | · | · | 9.6* | · | -5 | -1
COc1ccccc1CNc1ncnc2c1cnn2-c1ccccc1 | · | -2 | 4 | 2 | 8.2* | 3 | 1 | 4
Cc1cc2nc(-c3nnnn3-c3c(C)cccc3C)c(=O)[nH]c2cc1C | · | · | · | 20 | 8.0* | · | -3 | 1
CC(=O)c1ccc(N2CCN(C(=S)NCCCN(C)C)CC2)cc1 | 4 | 0 | -2 | 4 | 8.2* | ? | 0 | 3
O=C(NNC(=S)Nc1ccc(F)cc1F)c1ccco1 | 25 | 33 | 1 | 14 | 12* | 6 | 8.6* | 3
SMILES | M18AAP inhibitor | ALR inh | beta cell repl | Granule exo inh | SMARCA2 activ | GASC-1 inh | SMARCA2 act conf | GAL4-VP16 Luc
c1ccc(-c2cnc(-c3ccccn3)nn2)cc1 | · | 8 | -6 | -5 | 7 | -1 | · | ·
NCC(O)c1ccc(O)c(O)c1 (stereo unspecified) | · | · | · | 0 | 1 | · | · | ·
O=C(O)c1ccc(C[n+]2c(-c3ccccc3)csc2Nc2ccccc2)cc1 | 1 | 32 | 0 | -3 | 10* | 13 | -2 | 1
O=C1Cc2c([nH]c3ccc([N+](=O)[O-])cc23)-c2ccccc2N1 | · | · | · | -2 | 13* | · | 11* | -2
C[C@H]1CN(C(=O)OC(C)(C)C)CCN1c1ccc(N2CCS(=O)(=O)CC2)c(C#N)c1 | · | · | · | · | -4 | · | · | ·
COc1ccc(Oc2c(Br)cnn(Cc3cccc4ccccc34)c2=O)cc1 | · | · | · | · | 0 | · | · | ·
CS(=O)(=O)NN1C(=O)c2ccccc2NC1c1cccc(O)c1 (stereo unspecified) | -12 | 0 | 5 | 0 | -5 | -23 | · | ·
CC(C)NC(=O)Nc1nnc([C@H]2C[C@H](O)[C@@H](CO)O2)s1 | · | · | · | 1 | -1 | · | · | ·
CCC(=O)Nc1ccc(NC(=O)c2ccc3c(c2)OCO3)cc1 | -6 | 1 | -1 | 2 | -1 | 0 | · | ·
COC(=O)[C@]12C[C@H](CC(=O)N3CCCC3)C(=O)N(CCc3ccc(OC)c(OC)c3)C1=C[C@H](C(C)C)O[C@@H]2C1CC1 | · | · | · | · | -1 | · | · | ·
COc1ccc(NC(=O)C2CCCN(S(=O)(=O)c3ccc4[nH]c(=O)ccc4c3)C2)cc1OC (stereo unspecified) | -13 | -14 | -2 | 1 | 15* | 3 | -5 | 1
CC1(C)Cc2c(sc(NC(=O)COc3cccc4ccccc34)c2C#N)C(C)(C)N1 | -5 | -11 | -6 | 45 | 54* | 10 | 41* | 2
c1ccc2[nH]c(-c3ccc4c(c3)OCO4)nc2c1 | · | 0 | -4 | -1 | 8.1* | -13 | 22* | 12*
Nc1nccnc1C(=O)N/N=C/c1ccco1 | 8 | -10 | -5 | -4 | 9.6* | 1 | 2 | 3
CCOC(=O)c1c(-c2ccc(OC)cc2)oc2ccc(OCC(N)=O)cc12 | 1 | -1 | 2 | 31 | -3 | -22 | · | ·
COc1cccc2c(=O)c(C(=O)NCc3cccs3)c[nH]c12 | -5 | -6 | -1 | -3 | 10* | 6 | 17* | 5.9*
Cc1nc(C)c(-c2csc(Nc3cccc(O)c3)n2)s1 | 1 | 32 | -4 | 12 | 3 | 16 | · | ·
Cn1c2ccc(Cl)cc2c2nc3ccccc3nc21 | 3 | 32 | 8 | 9 | 9.4* | -12 | 11* | 3
O=C(COc1ccccc1Cl)NCCc1ccc2c(c1)OCCO2 | 6 | · | 0 | -4 | 11* | 2 | 4 | 1
NC(=S)N/N=C/c1cn(-c2ccccc2)nc1-c1cccnc1 | 3 | -2 | -4 | 1 | 8.2* | -6 | 0 | 4
COC(=O)C1=C(C)N(C)C(=NCC2CC2)NC1c1ccc(F)cc1 (stereo unspecified) | · | · | · | · | -2 | · | · | ·
